The structures appear in SMILES notation.

The test system of the experiment is HeLa. Description: percent cells in G2/M phase; higher = more G2/M arrest. The conditions noted are these: 10 µM; 20 h; hit class: G2/M-phase inhibitor. The protocol:
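HTS of 79,827 drug-like compounds at 10 uM. HeLa cells in 384-well plates were treated for 20 h, fixed, stained with Vybrant DyeCycle Green and scanned on an Acumen eX3 cytometer to give per-well cell cycle profiles. Only G2/M hits (>=67% G2/M) are listed.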
For `CN1Cc2c(ccc3c2OCO3)[C@@H]2[C@H]1c1cc3c(cc1C[C@@H]2O)OCO3` [Chelidonine monohydrate (+)], the “percent cells in G2/M phase” value was 72%.

These data come from the supplement of paper PMC4237247.
